Experimental data: the supplement of paper PMC13172266
Counter-ions that a name gives are not always drawn.

How the values were obtained:
Assay in all cases: cell proliferation relative to vehicle (% of vehicle); higher = less growth inhibition
Conditions in all cases: 72 h
[1] = tested on: U2932 TK216-resistant clone 2
How it was run: (§1)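 Each of 348 targeted inhibitors was tested at 500 nM or 50 nM for 72 h on U2932 cells, both parental and two clones resistant to an ETS-targeting agent. Readout was by MTT with absorbance read on a Cytation 3. Proliferation appears as percent of proliferating cells relative to vehicle (DMSO).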

[2] = tested on: U2932 TK216-resistant clone 3
How it was run: as §1

U2932 parental = tested on: U2932 parental
How it was run: as §1

| Structure (SMILES) | cell proliferation ([1]; 50 nM) | cell proliferation ([1]; 500 nM) | cell proliferation ([2]; 50 nM) | cell proliferation ([2]; 500 nM) | cell proliferation (U2932 parental; 50 nM) | cell proliferation (U2932 parental; 500 nM) |
| --- | --- | --- | --- | --- | --- | --- |
| CN1CCN(CCCNc2ncc(Cl)c(-c3cc4c(C(=O)NC5CC5)cccc4s3)n2)CC1 | 101 | 86.5 | 98.2 | 99 | 95.3 | 100 |
| COc1ccc(-c2ccc3c(N4CCOC[C@@H]4C)nc(N4CCOC[C@@H]4C)nc3n2)cc1CO | 72.7 | 34.8 | 75.1 | 40.2 | 63.8 | 35.1 |
| CCc1c2c(nc3ccc(OC(=O)N4CCC(N5CCCCC5)CC4)cc13)-c1cc3c(c(=O)n1C2)COC(=O)[C@]3(O)CC [Irinotecan] |  |  |  |  | 94.3 | 50.5 |
| O=NN(CCCl)C(=O)NC1CCCCC1 [Lomustine] | 112 | 103 | 111 | 105 | 101 | 114 |
| CCCS(=O)(=O)Nc1ccc(F)c(C(=O)c2c[nH]c3ncc(Cl)cc23)c1F | 99.4 | 97.3 | 106 | 106 | 95.1 | 95.6 |
| Cc1cccc(-c2[nH]c(CNc3ccccc3F)nc2-c2ccc3ncnn3c2)n1 | 106 | 102 | 99.6 | 106 | 104 | 98.6 |
| O=C(NOCC1CC1)c1ccc(F)c(F)c1Nc1ccc(I)cc1Cl | 102 | 90.6 | 98.5 | 90.8 | 96.2 | 95.7 |
| COc1cc(-c2cc(-c3ccc(N4CCNCC4)cc3)cnc2C)cc(OC)c1OC | 99.7 | 88.1 | 107 | 88.5 | 104 | 96.6 |
| CC(=O)Nc1ccc(NC(=S)NC(=O)c2ccc(C(C)(C)C)cc2)cc1 [Tenovin-1] | 105 | 95.1 | 107 | 102 | 102 | 98.7 |
| COc1cc2c(NC3CCN(CC4CCCCC4)CC3)nc(N3CCCN(C(C)C)CC3)nc2cc1OCCCN1CCCCC1 | 95.3 | 105 | 91.4 | 115 | 96.3 | 110 |
| CCCCCCCCCCCCc1ccc(S(=O)(=O)Nc2nncs2)cc1 | 102 | 88.7 | 102 | 100 | 101 | 100 |
| CCCCC(C=O)NC(=O)C(CC(C)C)NC(=O)C(CC(C)C)NC(C)=O (stereo not drawn) | 107 | 12.7 | 106 | 24.2 | 103 | 39.6 |
| CN(C)CCOc1ccc(/C(=C(/CCCl)c2ccccc2)c2ccccc2)cc1 [Toremifene Citrate] | 102 | 84.4 | 101 | 75.1 | 101 | 88.8 |
| Oc1cc(O)cc(/C=C/c2ccc(O)c(O)c2)c1 [Piceatannol] | 97.8 | 99.7 | 97.6 | 100 | 98.7 | 94 |
| CC(C)(C#N)c1cc(Cn2cncn2)cc(C(C)(C)C#N)c1 [Anastrozole] | 99.8 | 108 | 103 | 101 | 105 | 96.7 |
| CN(c1ncccc1CNc1nc(Nc2ccc3c(c2)CC(=O)N3)ncc1C(F)(F)F)S(C)(=O)=O | 95.6 | 91.2 | 99.2 | 95.2 | 96.9 | 87.2 |
| CS(=O)(=O)N1CCN(Cc2cc3nc(-c4cccc5[nH]ncc45)nc(N4CCOCC4)c3s2)CC1 |  |  |  |  | 85.4 | 49.1 |
| Cc1ccc(Nc2nccc(N(C)c3ccc4c(C)n(C)nc4c3)n2)cc1S(N)(=O)=O [Pazopanib HCl] | 110 | 102 | 101 | 99.6 | 95.2 | 105 |
| O=C(c1ccc(/C=C/c2n[nH]c3ccccc23)cc1)N1CCNCC1 | 109 | 91 | 104 | 82.4 | 95 | 72.2 |
| C=CC(=O)N1CCC[C@@H](n2nc(-c3ccc(Oc4ccccc4)cc3)c3c(N)ncnc32)C1 |  |  |  |  | 76 | 70.9 |

| Structure (SMILES) | cell proliferation ([1]; 50 nM) | cell proliferation ([1]; 500 nM) | cell proliferation ([2]; 50 nM) | cell proliferation ([2]; 500 nM) | cell proliferation (U2932 parental; 50 nM) | cell proliferation (U2932 parental; 500 nM) |
| --- | --- | --- | --- | --- | --- | --- |
| COC1=CC(c2cc3ccccc3[nH]2)=N/C1=C\c1[nH]c(C)cc1C [Obatoclax Mesylate (GX15-070)] | 94.8 | 1.6 | 102 | 8.59 | 75.2 | 2.95 |
| O=c1cc(-c2cccc3c2Sc2ccccc2S3)oc(N2CCOCC2)c1 | 108 | 102 | 98.8 | 95.3 | 102 | 103 |
| CC(C)c1onc(-c2c(Cl)cccc2Cl)c1COc1ccc(/C=C/c2cccc(C(=O)O)c2)c(Cl)c1 | 105 | 112 | 104 | 105 | 108 | 111 |
| C[C@@H](Oc1cc(-c2cnn(C3CCNCC3)c2)cnc1N)c1c(Cl)ccc(F)c1Cl | 97.6 | 74.4 | 86.4 | 61.9 | 89.9 | 56.5 |
| C=CC(=O)N1C/C(=C\c2ccc([N+](=O)[O-])cc2)C(=O)/C(=C/c2ccc([N+](=O)[O-])cc2)C1 | 31.4 | -1.71 | 30.7 | -2.43 | 34.3 | 1.03 |
| NC(=O)c1ncn([C@@H]2O[C@H](CO)[C@@H](O)[C@H]2O)c1N [Acadesine] | 88.9 | 94.5 | 98.7 | 98.1 | 102 | 98.4 |
| Cn1cc(C2=C(c3ccc(Cl)cc3Cl)C(=O)NC2=O)c2ccccc21 | 105 | 96.2 | 105 | 108 | 97.8 | 100 |
| CC(=O)O[C@H]1C(=O)[C@@]2(C)[C@H]([C@H](OC(=O)c3ccccc3)[C@]3(O)C[C@H](OC(=O)[C@H](O)[C@@H](NC(=O)c4ccccc4)c4ccccc4)C(C)=C1C3(C)C)[C@]1(OC(C)=O)CO[C@@H]1C[C@@H]2O [Paclitaxel] | 11.2 | 14.3 | 6.88 | 4.73 | 11.2 | 9.85 |
| COC(=O)c1ccc2c(c1)NC(=O)/C2=C(\Nc1ccc(N(C)C(=O)CN2CCN(C)CC2)cc1)c1ccccc1 [Nintedanib (BIBF 1120)] | 105 | 94.8 | 93.4 | 81.7 | 102 | 96.6 |
| Nc1ccn([C@@H]2O[C@H](CO)[C@@H](O)[C@@H]2O)c(=O)n1 [Cytarabine] | 93.7 | 24 | 93.6 | 65.8 | 88.9 | 36 |
| NC(=O)Nc1sc(-c2ccc(F)cc2)cc1C(N)=O | 109 | 92.7 | 106 | 102 | 104 | 99.5 |
| CC(C)NCCCn1c(Sc2cc3c(cc2I)OCO3)nc2c(N)ncnc21 | 113 | 6.42 | 105 | 31.6 | 112 | 6.73 |
| CCCS(=O)(=O)Nc1ccc(F)c(C(=O)c2c[nH]c3ncc(-c4ccc(Cl)cc4)cc23)c1F [Vemurafenib (PLX4032, RG7204)] | 106 | 110 | 101 | 108 | 101 | 100 |
| CCN(CC)CCNC(=O)c1ccc(N)cc1 [Procainamide HCl] |  |  |  |  | 93.9 | 95.9 |
| CCN(CC)CCCC(C)Nc1ccnc2cc(Cl)ccc12 (stereo not drawn) [Chloroquine Phosphate] | 98.7 | 104 | 116 | 111 | 94.1 | 99.2 |
| O=C(NCc1ccncc1)C12CC3CC(C1)CC(c1ccc(Cl)cc1)(C3)C2 | 105 | 91.5 | 105 | 98.3 | 98.2 | 98.2 |
| CCNC(=O)c1noc(-c2cc(C(C)C)c(O)cc2O)c1-c1ccc(CN2CCOCC2)cc1 | 4.68 | 4.69 | 21.4 | 21.1 | 3.32 | 3.9 |
| COc1nc(OCc2cccc(-c3ccccc3)c2C)ccc1CNCCNC(C)=O [PD-1/PD-L1 inhibitor 2] | 95.9 | 89 | 94.4 | 82.7 | 104 | 91.5 |
| Cn1cnc2c(F)c(Nc3ccc(Br)cc3Cl)c(C(=O)NOCCO)cc21 [Selumetinib (AZD6244)] | 106 | 95.8 | 97 | 90.1 | 99.3 | 101 |
